Source: PubChem BioAssay (Johns Hopkins Ion Channel Center)
The list is not random: actives were taken first. Their share in the collection is about 1.6%.
KCNQ2 pot = enhances the rat KCNQ2 potassium channel; CHO-K1 KCNQ2, FluxOR thallium flux fluorescence; hits give high values; 0.54% of 310,000 active; B-score at 10 µM;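 active means fluorescence ratio B-score at least 3 SD of library B-scores, with initial fluorescence B-score within 3 of them, cut at about 5.3 in these data; same plate scores as AID 2156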;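 further: B-score of peak minus minimum over baseline fluorescence ratio after K+ and Tl+ stimulus; positive B-score means potentiation of KCNQ2 with more thallium influx and brighter signal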
KCNQ2 block = inhibitors of rat KCNQ2 potassium channel. O88943. CHO-K1 KCNQ2, FluxOR thallium flux, 20 min; hits give low values. B-score at 10 µM. 1.1% of 310,000 active;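 active means fluorescence ratio B-score at most minus 3 library SDs, with starting brightness B-score within 2 library SDs, cut at about -5.5 in these data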
Kir21 confirm = confirmation of mouse Kir2.1 potassium channel inhibitors; shares compounds with KCNQ2 pot; Kir2.1-expressing cells, FluxOR thallium flux fluorescence; hits give low values; 41% of 2,300 active; Tl flux remaining, % of negative control (hits give low values), % at 10 µM;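 active means Primary-screen hit whose thallium flux fell at least 3 control SD below untreated wells in both duplicates, with normal baseline fluorescence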
HEK293 ctr = alters thallium flux in parental HEK293 cells, Kir2.1 counter-screen. FluxOR thallium flux fluorescence; 0% = unstimulated blank wells. FluxOR signal as % of negative control (100 = no effect), % at 10 µM. shares compounds with KCNQ2 pot. 19% of 2,300 active;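 active means dye signal at least 3 control SD above or below untreated wells in both duplicates, raw fluorescence within 3, either direction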;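 further: percent is based on the flux ratio of peak minus minimum fluorescence over baseline F0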
CHO-K1 ctr = alters thallium flux in parental CHO-K1 cells, KCNQ2 counter-screen | shares compounds with KCNQ2 pot | FluxOR thallium flux fluorescence; zero = vehicle mean+3SD, 100% = vehicle-minus-blank window | activity increase over 3SD of controls, % at 10 µM | 43% of 1,200 active;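 active means signal rise of at least 3 SD above the untreated control mean, in both duplicate wells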;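 further: counter screen of KCNQ2 potentiator hits so any rise reflects channel-independent effects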
KCNQ1 sel pot = selectivity of KCNQ2 potentiators: effect on human KCNQ1; 28% of 1,200 active; CHO KCNQ1 stable, FluxOR thallium flux fluorescence; beyond 3SD, as % of vehicle-control signal; shares compounds with KCNQ2 pot; AID 2283; activation over 3SD threshold, % at 10 µM;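 active means fluorescence ratio rise of at least 3 SD of vehicle wells above their mean, in both replicate wells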
Target sequence (P51787 whole entry, looked up): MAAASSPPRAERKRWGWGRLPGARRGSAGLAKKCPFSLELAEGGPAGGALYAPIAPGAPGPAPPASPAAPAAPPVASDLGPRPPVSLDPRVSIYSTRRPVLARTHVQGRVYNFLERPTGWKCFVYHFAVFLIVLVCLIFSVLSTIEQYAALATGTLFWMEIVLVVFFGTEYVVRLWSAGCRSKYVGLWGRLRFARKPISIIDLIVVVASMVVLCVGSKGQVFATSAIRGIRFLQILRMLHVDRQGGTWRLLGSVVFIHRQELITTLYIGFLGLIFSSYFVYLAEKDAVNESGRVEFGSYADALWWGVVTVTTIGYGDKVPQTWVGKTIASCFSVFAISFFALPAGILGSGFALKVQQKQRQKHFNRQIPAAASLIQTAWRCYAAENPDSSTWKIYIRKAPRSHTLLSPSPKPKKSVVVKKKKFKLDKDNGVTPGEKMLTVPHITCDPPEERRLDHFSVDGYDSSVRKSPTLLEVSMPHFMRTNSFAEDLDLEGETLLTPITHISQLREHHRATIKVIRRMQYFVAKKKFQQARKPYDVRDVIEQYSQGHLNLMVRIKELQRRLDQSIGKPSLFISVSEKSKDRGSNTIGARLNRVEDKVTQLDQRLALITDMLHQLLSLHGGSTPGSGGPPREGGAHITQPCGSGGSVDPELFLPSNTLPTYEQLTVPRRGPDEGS
KCNQ2 pot conf = rat KCNQ2 channel potentiator confirmation; 68% of 1,200 active; shares compounds with KCNQ2 pot; potentiation, less the hit threshold, % at 10 µM; CHO-KCNQ2 cells, FluxOR thallium flux fluorescence;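 active means fluorescence ratio rising 3 SD or more over the vehicle control mean in both replicates, plus primary screen hit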;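 further: peak minus minimum thallium fluorescence divided by baseline after K/Tl stimulus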
Kir2-1 sel = tests whether KCNQ2 potentiators also affect mouse Kir2.1. HEK293 Kir2.1, FluxOR thallium flux fluorescence. shares compounds with KCNQ2 pot. 2% of 1,200 active. activity over 3SD threshold, % at 10 µM;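 active means fluorescence ratio rise of at least 3 SD above the vehicle-control mean, seen in both replicates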
KCNQ2 W236L MoA = rat KCNQ2 W236L mutant potentiation by KCNQ2 potentiators; shares compounds with KCNQ2 pot; CHO KCNQ2-W236L, automated patch clamp current; current increase over 3SD of negative controls (%), hits give high values, % at 25 µM; 10% of 940 active; AID 2558;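 active means current increase at least 3 SD of the untreated controls above them in both duplicate recordings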
Of the large screens only hits and unclear results are named; the others gave an inactive call (follow-up assays come after a bar, where shown).

C=CCn1c(SC/C=C/c2ccccc2)nnc1-c1sc(N)nc1C	none (no result: KCNQ2 pot) | Kir21 confirm 60.0% | HEK293 ctr inactive
CCCn1c(/N=C/c2ccccc2O)nc2ccccc21	none
CCCOC(=O)CSC1=C(C#N)C(c2ccccc2OCC)C(C#N)C(=O)N1 (configuration not stated)	none
CN(Cc1ccco1)C(=O)C1CCCN(c2ncnc3c2nc2n3CCCCC2)C1 (configuration not stated)	none
CC1CCc2c(nc3ncnn3c2N2CCN(c3ccccc3)CC2)C1 (configuration not stated)	none
O=C1ON=C(c2ccccc2)/C1=C/c1ccc(O)c(O)c1	KCNQ2 pot 6.82 | Kir21 confirm 70.5% | HEK293 ctr inactive | CHO-K1 ctr inactive | KCNQ1 sel pot inactive | KCNQ2 pot conf inactive | Kir2-1 sel inactive | KCNQ2 W236L MoA inactive
CN(CCOc1ccccc1)C(=S)Nc1ccc(OC(F)F)cc1	none
CC(C)C[C@@]12C(=O)N(c3cccc(F)c3)C(=O)N1[C@H](c1ccc(Cl)cc1)[C@@H]1C(=O)N(C3CCCCC3)C(=O)[C@@H]12	none (no result: KCNQ2 pot)
CSCCC(NC(=O)c1ccccc1Br)C(=O)NCC1CCCCC1 (configuration not stated)	none (no result: KCNQ2 pot)
CCc1ccc(CCC(=O)Nc2ccc(C)cc2C)o1	KCNQ2 pot 6.01 | Kir21 confirm inactive | HEK293 ctr inactive | CHO-K1 ctr inactive | KCNQ1 sel pot inactive | KCNQ2 pot conf 1.0 | Kir2-1 sel inactive | KCNQ2 W236L MoA inactive
CC(C)Oc1ccc(C(CCN)C2CCCCC2)cc1 (configuration not stated)	none (no result: KCNQ2 pot) | Kir21 confirm 43.5% | HEK293 ctr 65.0%
Cc1cc(C)n(-c2nc3ccccc3c(=O)n2OCc2ccc(F)cc2)n1	none (no result: KCNQ2 pot)
CCc1nnc(NC(=O)c2nc(S(=O)(=O)Cc3ccc(C)cc3)ncc2Cl)s1	KCNQ2 pot 15 | CHO-K1 ctr inactive | KCNQ1 sel pot inactive | KCNQ2 pot conf 63 | Kir2-1 sel inactive | KCNQ2 W236L MoA 26%
COC(=O)C1=C(C)N(Cc2ccccc2)C(=NCCc2cccnc2)N[C@H]1c1ccccc1	none | Kir21 confirm inactive | HEK293 ctr inactive
Nc1c(-c2ccccc2Cl)cnn1-c1cccc([N+](=O)[O-])c1	KCNQ2 pot 5.35 | Kir21 confirm inactive | HEK293 ctr 127.0% | CHO-K1 ctr inactive | KCNQ1 sel pot inactive | KCNQ2 pot conf 2.3 | Kir2-1 sel inactive | KCNQ2 W236L MoA inactive
CC(COc1ccccc1Cc1ccccc1)N1CCCCC1 (configuration not stated)	none | Kir21 confirm inactive | HEK293 ctr inactive
O=C(CSC1=NCCN1)Nc1ccccc1[N+](=O)[O-]	none (no result: KCNQ2 pot)
CS(=O)(=O)c1nc(-c2cccs2)cc(C(F)(F)F)n1	KCNQ2 block -5.9 | Kir21 confirm 70% | HEK293 ctr 70%
O=C(Cc1ccc(S(=O)(=O)N2CCOCC2)s1)NCCOc1ccccc1	none (no result: KCNQ2 pot)
Cc1ccc(S(=O)(=O)NC(C(=O)Oc2ccc3c(C(F)(F)F)cc(=O)oc3c2)c2ccccc2)cc1 (configuration not stated)	none
CCc1ccc(NC(=O)CSc2nc(=O)n3cc(C)ccc3n2)cc1	none
COc1cc(C(=O)N[C@H](C(=O)Nc2nnc(C3CC3)s2)C(C)C)cc(OC)c1OC	none (no result: KCNQ2 pot)
Cc1cccc(Nc2nc(N)nc(CN3CCN(c4ccc(F)cc4)CC3)n2)c1	KCNQ2 pot 6.9 | Kir21 confirm inactive | HEK293 ctr inactive | CHO-K1 ctr 44 | KCNQ1 sel pot inactive | KCNQ2 pot conf inactive | Kir2-1 sel inactive | KCNQ2 W236L MoA inactive
CCN1C(C(=O)Nc2cc(C)on2)=C(O)c2ccccc2S1(=O)=O	none
NC(=O)c1c(NC(=O)C(=O)N2CCOCC2)sc2c1CCC2	none (no result: KCNQ2 pot)
CC1(C)CC(=O)C=C(NCC(O)c2ccccc2)C1 (configuration not stated)	none
C#Cc1ccc([C@H]2C=C(C(=O)N3CCOCC3)O[C@@H](OCc3ccc(CO)cc3)C2)cc1	none (no result: KCNQ2 pot)
Cc1ccc(CN2CCC(c3nc4ccc(Cl)cc4[nH]3)CC2)cc1	none (no result: KCNQ2 pot) | Kir21 confirm 26% | HEK293 ctr inactive
O=C(CSc1ccc(F)cc1)Nc1ccccc1N1CCOCC1	none (no result: KCNQ2 pot) | Kir21 confirm 38.0% | HEK293 ctr inactive
